High-throughput results: PubChem, several laboratories
C1s inh = blocks human complement C1s protease activity; purified C1s, fluorogenic AMC substrate, pooled mixtures; AID 538; 0.16% of 62,000 active; mean inhibition % of two 10-compound mixtures (hits give high values), % at 5 µM (by protocol); P09871;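 active = inhibition above 20% in each of the two 10-compound mixture wells holding the compound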;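 also: 0% = enzyme wells lacking compound mixture and 100% = no-enzyme blank wells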
FXIIa inh mix = factor XIIa (human) inhibition, mixture screen; 0.2% of 62,000 active; purified FXIIa, fluorogenic substrate, pooled mixtures; AID 684; inhibition, % at 5 µM;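 also: 0% = enzyme without compound and 100% = no enzyme blank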
FXIa inh mix = inhibitors of human coagulation factor XIa, pooled mixtures; purified FXIa, fluorogenic substrate; inhibition, % at 5 µM; 0.19% of 62,000 active;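 also: each value is inhibition by a whole ten-compound pool holding the compound; 0% = enzyme with no mixture and 100% = wells lacking enzyme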
Cathepsin G inh = inhibitors of human cathepsin G. AID 581. purified enzyme, AMC-tetrapeptide fluorescence, pooled mixtures. 0.2% of 62,000 active. inhibition, % at 5 µM (by protocol). P08311;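 active = inhibition above 20% in each of the two mixture wells holding the compound; inactive = inhibition of 20% or less in either well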;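 also: 0% = enzyme control without mixture and 100% = blank lacking enzyme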
Target sequence (P08311 21-244 limits assumed): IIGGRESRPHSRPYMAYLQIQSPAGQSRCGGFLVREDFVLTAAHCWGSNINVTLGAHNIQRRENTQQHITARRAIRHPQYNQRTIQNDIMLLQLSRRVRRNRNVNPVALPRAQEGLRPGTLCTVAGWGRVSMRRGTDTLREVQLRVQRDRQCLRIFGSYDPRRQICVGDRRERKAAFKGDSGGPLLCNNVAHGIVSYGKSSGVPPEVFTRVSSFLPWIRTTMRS
WNV protease inh = inhibitors of West Nile virus NS2B-NS3 protease. P06935. WNV NS2B-NS3 protease, fluorogenic substrate Ex360/Em465; hits give low values. z-score (test concentration not listed). 0.18% of 65,000 active; in the data active = z-score below about -3
* = called active by the depositor; . = no result shown. An excerpt weighted towards active compounds, which were near 0.76% of everything screened. Rule as the data show it, unless noted: active = inhibition above about 20% (passing the limit was not always enough); inactive = the rest.

SMILES	C1s inh	FXIIa inh mix	FXIa inh mix	Cathepsin G inh	WNV protease inh
COc1ccc(-n2cnc3c(cnn3CCC#N)c2=N)cc1	-27.2	-15.2	-3.8	-3.3	1.04
c1cncc(-c2cccnc2)c1	-15.8	2.6	7.5	8.1	-1.11
CN(C)CCCN1C(=O)C(=O)/C(=C(/O)c2ccc(S(=O)(=O)N(C)C)cc2)C1c1ccncc1 (stereo not drawn)	5.4	4.9	8.0	1.1	1.89
Clc1cccc(Cl)c1COc1ccccn1	-4.3	30.0*	3.0	-6.1	0.79
CCC(=O)Oc1ccc(C(CC)C(CC)c2ccc(OC(=O)CC)cc2)cc1 (stereo not drawn)	22.5*	4.7	7.9	8.8	-0.33
O=C(N1CCN(c2ccccn2)CC1)N1c2ccccc2Sc2ccccc21	-0.4	-6.2	-3.3	8.0	-0.43
Cc1ccc(C(C)C)c(OCCNc2nc3c(c(=O)n(C)c(=O)n3C)n2C)c1	.	.	.	.	0.69
O=C(O)c1cccc(NS(=O)(=O)c2ccc3nnn(O)c3c2)c1	-12.4	37.4*	5.0	1.4	-0.73
O=C(COc1ccccc1Cl)OCC(=O)N1CCN(S(=O)(=O)c2ccccc2)CC1	12.5	-1.9	5.6	12.8	0.06
CCCCn1c(=O)n(C)c(=O)c2c(C(F)(F)F)cc(-c3ccncc3)nc21	38.3	44.1*	5.6	7.9	0.23
COc1ccccc1-c1cc(C(=O)NC(C)C)no1	7.3	5.0	7.0	13.0	0.45
O=C(COC(=O)C12CC3CC(CC(C3)C1)C2)N1CCN(S(=O)(=O)c2ccccc2)CC1	-3.4	2.1	37.1*	45.2	-0.6
O=C(O)c1cccc(S(=O)(=O)Nc2ccc3c(c2)OCO3)c1	-20.3	7.6	-0.6	-12.3	1.73
O=C(CC1Nc2ccccc2NC1=O)NC1CCCCC1 (stereo not drawn)	5.6	2.5	-0.8	1.1	-0.51
COc1ccc(Cl)cc1N(CC(=O)Nc1ccc2c(c1)OCCO2)S(C)(=O)=O	4.7	3.5	11.2	1.7	-0.67
CCOC(=O)c1c(-c2ccc(C)o2)csc1NC(=O)CN1CCN(CC)CC1	59.1*	5.6	5.9	13.4	-0.06
COc1ccccc1-c1cc(C(F)(F)F)nc(N2CCOCC2)n1	4.0	1.5	22.2*	9.6	-0.81
CC1(C)CC(NC(=O)C23CCC(C)(C(=O)C2)C3(C)C)CC(C)(C)N1 (stereo not drawn)	-6.5	-0.2	10.9	8.1	-0.1
NC(=O)CSCc1ccc(Br)cc1	-53.7	4.5	-5.4	1.9	-1.13
CCOC(=O)c1c(NC(=O)c2cc(C3CC3)on2)sc2c1CCCC2	4.4	8.5	-6.4	2.2	0.04
Cn1c(C(=O)NCCCN2CCCC2=O)cc2c(=O)n3ccccc3nc21	-136.4	-2.8	-6.6	-13.1	4.44
CC(C)CC(c1nnnn1Cc1ccccc1)N1CCN(C(=O)c2ccco2)CC1 (stereo not drawn)	-31.5	4.9	0.6	8.8	-0.86
CC(=O)Nc1ccc(N/C=C/C(=O)C(C)(C)C)cc1	5.1	4.4	21.2*	7.6	-0.01
O=C(O)CSCc1ccc(Cl)cc1	11.2	65.4*	5.5	13.2	0.07
CCOC(=O)C(CC(=O)O)N1CCCCC1 (stereo not drawn)	.	.	.	.	-3.07*
SMILES	C1s inh	FXIIa inh mix	FXIa inh mix	Cathepsin G inh	WNV protease inh
COCCCn1c(=S)[nH]c2ncccc2c1=O	4.5	4.0	2.3	2.7	-0.41
COc1ccc(C(=O)SC2=NCCS2)cc1OC	24.3*	4.1	15.7	12.7	-1.03
COc1ccccc1-c1cc(C(=O)NC(C)c2ccccc2)no1 (stereo not drawn)	7.3	-3.2	9.3	33.1*	-0.89
Cc1ccccc1CS(=O)(=O)c1nnc([C@H](CC(C)C)NC(=O)OC(C)(C)C)o1	14.6	-12.0	6.2	20.5*	0.33
CC(C)CCN1CC(C(=O)NCc2ccc(F)cc2)CC1=O (stereo not drawn)	-26.2	1.7	7.9	-0.8	-4.04*
O=C(/N=C1\NC(=O)C(F)(C(F)(F)F)S1)NC1CCCCC1 (stereo not drawn)	14.1	2.9	24.2*	17.1	0.31
O=C(c1cc(-c2ccccc2O)on1)N1CCc2ccccc2C1	7.7	12.8	3.0	3.5	-1.3
CN(C1CCCCC1)S(=O)(=O)c1ccc2c(c1)c(=O)c(C(=O)NCCN1CCCC1)cn2C	-1.2	-14.1	10.5	-1.7	-2.09
COc1ccccc1C1CC(c2ccccc2)Nc2ncnn21 (stereo not drawn)	-6.3	-20.1	-4.7	8.8	-0.2
Cc1cc(Oc2ccccc2)nc(OCC#N)n1	-2.5	38.1*	2.0	9.2	0.12
Cc1[nH]c(=O)[nH]c(=O)c1CSc1nnc([C@@H](NC(=O)OC(C)(C)C)C(C)C)o1	2.8	-19.5	2.1	10.2	0.22
